Screening results from PubChem.
AmpC inh detg: qHTS Inhibitors of AmpC Beta-Lactamase (assay with detergent) | AID 485294, 2010 | AmpC hydrolysis of nitrocefin, absorbance 480 nm, 0.01% Triton | P00811 | 370,000 tested, 0.041% active | Potency, µM (doses to about 114 µM), for the others: at the top dose activity change, negative = inhibition, most hits filed as inhibitors;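 note: 0% = no-compound wells and -100% = no-enzyme wells; nearly all actives have a fitted effect of over 25% in size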
Target sequence (P00811 whole entry, looked up): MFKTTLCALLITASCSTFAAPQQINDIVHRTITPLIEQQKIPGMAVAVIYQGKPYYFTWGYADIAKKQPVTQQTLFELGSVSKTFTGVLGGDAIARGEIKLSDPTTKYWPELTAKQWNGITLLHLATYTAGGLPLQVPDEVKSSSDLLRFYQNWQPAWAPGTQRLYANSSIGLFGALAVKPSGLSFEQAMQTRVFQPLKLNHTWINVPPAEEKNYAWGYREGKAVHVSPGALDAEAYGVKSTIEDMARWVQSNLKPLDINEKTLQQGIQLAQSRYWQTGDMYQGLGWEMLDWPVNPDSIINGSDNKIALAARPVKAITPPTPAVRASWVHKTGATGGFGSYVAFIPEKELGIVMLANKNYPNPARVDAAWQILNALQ
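20 mM phosphate pH 7.0 + 0.01% (detergent screen) or 0.0001% Triton X-100; 5.3 nM AmpC reagent; cpd preinc 15 min RT; nitrocefin (800 uM stock) to start; A480 q20 s × 4 min; Activity was normalised to no-enzyme and no-compound control wells.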
Pf growth 96h: Primary qHTS for delayed death inhibitors of the malarial parasite plastid, 96 hour incubation; P. falciparum luciferase reporter growth, 96 h; Potency, µM (titrated, usually from 28.7 µM), for inactives: at the top dose activity change, negative = inhibition, actives largely listed as inhibitors; 320,000 tested, 6.9% active; AID 504834, 2011
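Readout is luminescence from an integrated firefly luciferase in P. falciparum. Red cells, 2% hematocrit and 0.05% parasitemia final, were cultured with compound through two parasite generations (96 hours) at 37 C, 5% CO2.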
AMA1-RON2 inh: qHTS for Inhibitors of AMA1-RON; Towards Development of Antimalarial Drug Lead: Primary Screen; Plasmodium falciparum AMA1 (3D7) - RON2 peptide interaction; AlphaScreen AMA1-biotinylated RON2 peptide binding; Potency, µM (top dose mostly 58.2 µM), without a hit: top-dose activity change, negative = inhibition, most hits filed as inhibitors; 360,000 tested, 0.2% active;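 note: 0% = vehicle wells and -100% = peptide control; nearly all actives have a fitted effect of over 45% in size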
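AMA1 (3D7) with his tag at 25 nM final met compounds first, then biotinylated RON2 peptide at 25 nM; detection used donor plus acceptor beads, 10 µg/mL apiece, read by AlphaScreen after 30 min at room temperature.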
AmpC no deterg: qHTS Inhibitors of AmpC Beta-Lactamase (assay without detergent). 330,000 tested, 0.52% active. P00811. AmpC nitrocefin hydrolysis, absorbance 480 nm, 0.0001% Triton. Potency, µM (top dose mostly 57.1 µM), inactives show top-dose activity change, negative = inhibition, actives largely listed as inhibitors;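 note: plate controls were no compound for no effect and no enzyme for full effect; nearly all actives have a fitted effect of over 20% in size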
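20 mM phosphate pH 7.0 + 0.01% (detergent screen) or 0.0001% Triton X-100; 5.3 nM AmpC reagent; cpd preinc 15 min RT; nitrocefin (800 uM stock) to start; A480 q20 s × 4 min; Activity was normalised to no-enzyme and no-compound control wells.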
HCV inhibitor: qHTS Assay for Inhibitors of Hepatitis C Virus (HCV). Huh7.5.1 HCVcc-Cre infection, luciferase reporter, 44 h. Potency, µM (highest dose often 41.8 µM), for inactives: top-dose activity change, negative = inhibition, hits mostly inhibitors. 340,000 tested, 3.4% active
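Antiviral activity was scored by luciferase reporter output from cells infected with HCVcc-Cre (~0.5 moi) in presence of compound, 44 h infection period, cells seeded 1,000/well 4 h prior.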
Pf growth 48h: Primary qHTS for delayed death inhibitors of the malarial parasite plastid, 48 hour incubation; Potency, µM (titrated, usually from 28.7 µM), for inactives: top-dose activity change, negative = inhibition, most hits filed as inhibitors; 310,000 tested, 5.9% active; P. falciparum luciferase growth in erythrocytes, 48 h
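In quantitative HTS format, infected erythrocytes bearing luciferase-reporter parasites were treated for a single generation at 37 C. Luminescence after adding detection reagent served as the growth measure.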
* marks the source's active call; other numbers are inactive results; ? = inconclusive; . = no result shown; [ ] = dose if it differs, or a comment. Compounds with a hit are over-represented: about 11% of the library has one in this group of screens. Calls come from the whole dose curve; as a rule, active = well fitted curve in the direction sought with a large enough effect; inconclusive = small, poorly fitted or top-dose-only effect, or another doubt; inactive = no such curve, though single readings can be large; an effect the other way counts as inactive or inconclusive. Unless noted, % is set by controls: 0 for no effect and ±100 for the full control effect; potency is the fitted concentration of half-maximal effect.

SMILES | AmpC inh detg | Pf growth 96h | AMA1-RON2 inh | AmpC no deterg | HCV inhibitor | Pf growth 48h
CCc1cccc(NS(=O)(=O)c2c(C)n[nH]c2C)c1 | ? | 13.1µM* | -9.3% | -10.4% | 13.9% | ?
COc1ccc(NC(=O)c2oc3ccccc3c2NC(=O)C2CC2)cc1OC | -8.9% | 11.7µM* | -1.2% | 91.1% | ? | ?
C=C(c1ccccc1C)[n+]1ccccc1 | -14.6% | 1.65µM* | 1.8% | -7.1% | ? | 4.65µM*
CC1CCCCN1CCCNC(=O)Cn1ncc2c3ccccc3n(Cc3ccccc3)c2c1=O (stereo not drawn) | 17.7% | . | . | . | . | .
Cc1ccc(Cl)cc1N1CCN(C(CC(C)C)c2nnnn2CC2CCCO2)CC1 (stereo not drawn) | 2.4% | 0.0% | 1.9% | 1.0% | 8.4% | ?
COc1ccc(S(=O)(=O)CCc2nnc(NC(=O)c3cccs3)s2)cc1 | -1.2% | 32.6% | 12.5% | -4.0% | 20.5% | 2.33µM*
COc1ccc(-c2cn(-c3ccc(Br)cc3)c3[n+]2CCS3)cc1 | ? | ? | -6.8%[2.32 µM] | -16.9% | -24.5% | 1.04µM*
Cc1cccc(Cn2cc(S(=O)(=O)c3ccccc3)c(=O)c3cc(F)c(N4CCOCC4)cc32)c1 | 5.2% | . | . | . | . | .
Cc1ccccc1C(=O)N1CCC(C(=O)Nc2ccc(S(=O)(=O)N3CCCC3)cc2)CC1 | ? | . | -4.8% | 92.0% | -10.5% | ?
Cc1cc(C)n2c(Nc3ccc4c(c3)OCCO4)c(-c3ccccn3)nc2n1 | . | . | 8.91µM* | . | . | .
COc1cc(NC(=O)Cn2nc(C(F)(F)F)c3c2CCCC3)c(OC)cc1Cl | 23.0% | . | . | . | . | .
COc1ccc(-c2cc(-c3ccccc3)nc(NN)n2)cc1OC | 5.7% | ? | 10.6% | 168.3% | ? | ?
COc1ccc(N(C)C(=O)c2cc3c(s2)-c2ccccc2OC3)cc1 | 4.5% | . | . | . | . | .
COc1ccccc1CN1CCNC(=O)C1=O | 6.9% | . | . | . | . | .
CCOc1ccc2nc(NC(=O)C3CCCN(S(=O)(=O)c4c(C)noc4C)C3)sc2c1 (stereo not drawn) | -4.2% | 13.1µM* | 1.8% | 17.6% | 11.2µM* | ?
CN(C)S(=O)(=O)c1ccc(C(=O)N2CCCC2c2nc3ccccc3s2)cc1 (stereo not drawn) | -5.6% | ? | 0.9% | 42.6% | -6.2% | ?
CC1CCN(Cc2c(O)ccc3c(=O)c(-c4nc5ccccc5s4)c(N)oc23)CC1 | ? | ? | 61.4% | -18.4% | ? | 0.262µM*
CC(C)C[C@@]12C(=O)N(c3cccc(Cl)c3)C(=O)N1[C@H](c1ccc(F)cc1)[C@@H]1C(=O)N(C3CCCCC3)C(=O)[C@@H]12 | ? | ? | -12.7% | -11.7% | 16.2% | 4.15µM*
COc1ccc(N2C(=O)CSC23C(=O)N(CC(=O)NCc2ccccc2)c2ccccc23)cc1 (stereo not drawn) | -0.1% | . | . | . | . | .
